Our source for the Kd values is PMC5540273 (PLoS ONE, 2017).
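Also: kd values determined as follow-up on hits from a single-replicate KINOMEscan panel screen.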

In turn, `CCCc1ccc(S(=O)(=O)NC2CCN(c3ccnc(Nc4ccc(F)cc4)n3)C2)cc1` (stereo not shown) [GSK1379715] displayed a Kd in the test with NEK1 of more than 10 µM.

In the test on NEK1, `CCn1c(-c2ccccn2)nc2cnccc21` [SB-736398] showed a Kd of more than 10 µM.

On to `CSc1nn2c(=O)cc(N3CCOCC3)nc2n1Cc1cccc(C(F)(F)F)c1C` [GSK2363608], for which, in the test with NEK2, the dissociation constant (Kd) was more than 10 µM.

With `O=C(O)COc1ncnc2cc(-c3ccc4[nH]ncc4c3)sc12`, the Kd with NEK3 was determined as 210 nM.

In the case of `Cn1ccc2ncnc(Oc3ccc(Nc4nc5ccccc5[nH]4)cc3)c21`, the Kd with NEK4 is more than 10 µM.

`COc1ccc(CNC(=O)NC2CCN(c3ccnc(Nc4cc(OC)c(OC)c(OC)c4)n3)C2)cc1` (stereo not shown) [GSK1379748] came in with a Kd in the test on NEK5 of 730 nM. This lies in the sub-micromolar range.

Consider `COc1cc(Nc2nccc(N3CCC(NC(=O)Nc4cc(C)ccc4C)C3)n2)cc(OC)c1OC` (stereo not shown) [GSK1379762], for which, in the test on NEK5, the affinity, expressed as Kd, was 2300 nM.

Consider `O=C1NC(=O)C(N2CCc3ccccc32)=C1c1ccccc1Cl` [SB-373598], for which the Kd in the test on PAK3 was more than 10 µM.

As to `Nc1ncnc2[nH]c(-c3ccccc3)nc12` [AH5015], in the test on PAK3, the Kd was more than 10 µM.

On to `CS(=O)(=O)c1ccc(-c2nc3n(c2-c2ccncc2)CCC3)cc1` [SKF-105942], for which the dissociation constant (Kd) in the test with PAK6 is more than 10 µM.

The term Kd denotes the free concentration of one partner at which half of the binding sites on the other are occupied at equilibrium, for simple one-to-one binding. Low readings indicate a tighter complex, high ones a looser complex.
